Assay [1] in a line: qHTS assay to test for compound auto fluorescence at 535 nm (green) in HEK293 cells (AID 720680). For orientation: qHTS replaces the single test concentration by a dilution series.
Assay [2] in a line: qHTS assay to test for compound auto fluorescence at 460 nm (blue) in HEK293 cell free culture (AID 720681). Note: potency is the fitted concentration of half-maximal effect. The method, boiled down:
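Blue fluorescence (Ex 405/Em 460 nm, triamterene-equivalent) was read immediately after pin transfer of compound or DMSO into medium (DMEM, 10% FBS) without cells.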

Assay [3] can be described thus: qHTS assay to test for compound auto fluorescence at 535 nm (green) in HEK293 cell free culture (AID 720682). In short, it runs like this:
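No cells present: wells hold DMEM supplemented with 10% FBS, into which compound or vehicle is pinned. Green emission is then recorded (485 nm excitation, 535 nm emission) and scaled to fluorescein.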

Assay [4] can be described thus: qHTS assay to test for compound auto fluorescence at 590 nm (red) in HEK293 cell free culture (AID 720683). The method, boiled down:
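Red-channel autofluorescence of compounds in culture medium (DMEM, 10% FBS), no cells, measured at 540/590 nm. Rose Bengal sodium is the reference fluorophore for equivalence.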

Assay [5] is described as follows: qHTS assay to test for compound auto fluorescence at 590 nm (red) in HepG2 cell free culture (AID 720684). The method, boiled down:
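Steps: dispense MEM/10% FBS medium, no cells; pin compound or DMSO vehicle; read red channel, Ex/Em 540/590 nm. Output given as Rose Bengal sodium equivalents.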

Assay [6] in a line: qHTS assay to test for compound auto fluorescence at 460 nm (blue) in HepG2 cell free culture (AID 720685). Note: potency is the fitted concentration of half-maximal effect. In short, it runs like this: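 Compound (23 nL) or DMSO pinned into cell-free MEM with 10% FBS; blue fluorescence read at 405/460 nm excitation/emission, expressed as auto-fluorescence equivalency to triamterene.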
A short description of assay [7]: qHTS assay to test for compound auto fluorescence at 535 nm (green) in HepG2 cell free culture (AID 720686).
The nature of assay [8]: qHTS assay to test for compound auto fluorescence at 460 nm (blue) in HepG2 cells (AID 720687). Note: potency is the fitted concentration of half-maximal effect. In short, it runs like this: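 Blue-channel autofluorescence (Ex/Em 405/460 nm, triamterene-equivalent) was measured after 1 hr compound exposure at 37 C, 5% CO2. Cells were HepG2, plated overnight at 37 C in MEM plus 10% FBS.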
In assay [9] the target is Glucocorticoid receptor (Homo sapiens) (UniProt P04150). The assay can be described thus: qHTS assay to identify small molecule agonists of the glucocorticoid receptor (GR) signaling pathway (AID 720691; active = well fitted activation curve with a large enough effect in the signal ratio in the repeat runs, not every such curve was filed as active; the % refers to the signal ratio). As to conditions: GR-bla HeLa, beta-lactamase reporter ratio, 18 h; activation: at 62.4 µM (top of the series). The method, boiled down: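 Agonist mode in a HeLa line carrying a GRE-controlled beta-lactamase reporter. Compounds act for 18 h at 37 C before a 2 h room-temperature FRET substrate step and fluorescence reading.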
Chain of Glucocorticoid receptor (Homo sapiens) (P04150 whole entry, looked up): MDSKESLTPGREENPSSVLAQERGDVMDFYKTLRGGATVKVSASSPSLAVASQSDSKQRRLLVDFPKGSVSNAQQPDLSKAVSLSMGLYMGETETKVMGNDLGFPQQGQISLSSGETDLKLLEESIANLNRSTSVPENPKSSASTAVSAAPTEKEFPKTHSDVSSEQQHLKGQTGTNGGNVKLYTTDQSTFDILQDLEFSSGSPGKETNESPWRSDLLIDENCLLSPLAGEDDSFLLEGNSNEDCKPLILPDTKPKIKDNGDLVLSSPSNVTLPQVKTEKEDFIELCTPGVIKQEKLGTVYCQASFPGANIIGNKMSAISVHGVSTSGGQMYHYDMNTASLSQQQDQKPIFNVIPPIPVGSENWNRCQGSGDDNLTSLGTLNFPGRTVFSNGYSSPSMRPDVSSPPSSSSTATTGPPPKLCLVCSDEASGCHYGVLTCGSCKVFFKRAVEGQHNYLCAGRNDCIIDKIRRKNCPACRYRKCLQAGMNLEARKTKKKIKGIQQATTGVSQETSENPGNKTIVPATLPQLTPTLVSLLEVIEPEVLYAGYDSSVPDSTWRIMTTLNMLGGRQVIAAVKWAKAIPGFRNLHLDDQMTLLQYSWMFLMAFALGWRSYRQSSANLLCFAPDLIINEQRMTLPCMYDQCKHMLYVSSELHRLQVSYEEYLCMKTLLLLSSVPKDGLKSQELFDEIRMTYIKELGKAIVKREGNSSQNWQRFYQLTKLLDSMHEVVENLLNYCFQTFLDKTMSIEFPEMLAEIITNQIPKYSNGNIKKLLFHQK

Assay [10] has the same target. Briefly: qHTS assay to identify small molecule antagonists of the glucocorticoid receptor (GR) signaling pathway (AID 720692; active = well fitted inhibition curve with a large enough effect in the signal ratio in the repeat runs, not every such curve was filed as active; the % refers to the signal ratio). In short, it runs like this:
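Cells plated, rested 4 h at 37 C/5% CO2; compounds in DMSO pin-transferred; dexamethasone added to 5 nM final; 18 h at 37 C; B/G FRET substrate added, 2 h room temperature; fluorescence measured.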

Results filed as inconclusive are left out. Activity calls are given as the source filed them. Unless noted, calls come from the whole dose curve; as a rule, active = well fitted curve in the direction sought with a large enough effect in the repeat runs; inconclusive = weak or mixed curves; inactive = flat fitted curve, though single readings scatter.
Tags give direction and shape of the fitted curve or compound fluorescence and quenching.

For `O=C1c2ccccc2CN2C(=O)c3ccccc3CN12`, the call in assay [1], in assay [3], in assay [4] and in [5] was inactive. Moreover, the Potency result in assay [2], in assay [6], in assay [7], in [8], in assay [9] and in [10] was “inactive” in each case.
As to `Nc1nc(NC2CC2)c2ncn([C@@H]3C=C[C@@H](CO)C3)c2n1`, the outcome in assay [1], in assay [3], in assay [4] and in assay [5] was inactive. Further, the Potency result in assay [2], in assay [6], in [7], in assay [8], in assay [9] and in assay [10] was “inactive” in each case.
Turning to `O=C1C2CC3CC1CC(O)(C3)C2`, the result in assay [1], in assay [3], in assay [4] and in assay [5] was inactive. Also, the Potency entry in assay [2], in assay [6], in assay [7], in [8], in [9] and in [10] was “inactive” throughout.
Turning to `CCN(CC)CCNC(=O)c1ccc(NS(C)(=O)=O)cc1`, the molecule was classed as inactive in assay [1], in assay [3], in assay [4] and in [5]. Further, the Potency result in [2], in assay [6], in assay [7], in assay [8], in assay [9] and in assay [10] was “inactive” throughout.
As to `COc1ccc(/C=C/C(=O)O)cc1`, the result in assay [1], in [3], in assay [4] and in [5] was inactive. In addition, the Potency result in assay [2], in assay [6], in assay [7], in [8], in assay [9] and in assay [10] was “inactive” in each case.
In the case of `Cc1ccc2nc(-c3ccc(N)cc3)sc2c1S(=O)(=O)O`, the outcome in [1], in [3], in assay [4] and in assay [5] was inactive. Besides, the Potency in assay [2] is 15.8 µM (active); in [6], 25.1 µM [fluorescent] (active); in [8], 22.4 µM [fluorescent] (active). For the same molecule, the Potency result in [7], in assay [9] and in assay [10] was “inactive” throughout.
As for `O=C(O)c1cc2cc(Cc3cccnc3)ccc2o1`, the molecule was called inactive in assay [1], in [3], in assay [4] and in assay [5]. Besides, the Potency result in [2], in assay [6], in assay [7], in [8], in assay [9] and in [10] was “inactive” in each case.
As to `CC1=C(/C=C/C(C)=C/C=C/C(C)=C/C=C/C=C(C)/C=C/C=C(C)/C=C/C2=C(C)CCCC2(C)C)C(C)(C)CCC1`, the result in assay [1], in assay [3], in assay [4] and in [5] was inactive. For the same molecule, the Potency result in assay [2], in assay [6], in [7], in [8], in assay [9] and in assay [10] was “inactive” throughout.
Turning to `C/C=C/C1=C(C(=O)O)N2C(=O)[C@@H](NC(=O)[C@H](N)c3ccc(O)cc3)[C@H]2SC1`, the molecule was classed as inactive in [1], in assay [3], in assay [4] and in assay [5]. Besides, the Potency result in assay [2], in [6], in assay [7], in assay [8], in assay [9] and in [10] was “inactive” throughout.
As for `CCOC(=O)[C@H](CCc1ccccc1)N[C@@H](C)C(=O)N1[C@H](C(=O)O)C[C@H]2CCCC[C@@H]21`, the molecule was called inactive in assay [1], in assay [3], in assay [4] and in [5]. The Potency result in assay [2], in assay [6], in [7], in assay [8], in assay [9] and in assay [10] was “inactive” throughout.
For the molecule `O=C(O)[C@@H]1C[C@H](CP(=O)(O)O)CCN1`, the call in [1], in assay [3], in [4] and in [5] was inactive. Moreover, the Potency result in assay [2], in [6], in [7], in assay [8], in assay [9] and in [10] was “inactive” throughout.
On to `C[Se]CC[C@H](N)C(=O)O`, for which the outcome in assay [1], in assay [3], in assay [4] and in assay [5] was inactive. Also, the Potency result in [2], in [6], in assay [7], in [9] and in assay [10] was “inactive” in each case.
On to `O=C(CCCCCCCCc1cccnc1)N1CCC(C=C(c2ccccc2)c2ccccc2)CC1`, for which the outcome in assay [1], in [3], in assay [4] and in assay [5] was inactive. Moreover, the Potency result in [2], in assay [7] and in assay [8] was “inactive” each time.
In the case of `CC/C=C\C/C=C\C/C=C\C/C=C\C/C=C\C/C=C\CCC(=O)O`, the result in [1], in [3], in [4] and in [5] was inactive. For the same molecule, the Potency entry in assay [2], in [6], in assay [7] and in [9] was “inactive” each time.
Consider `NC(=O)[C@@H]1CCCN1C(=O)[C@H](Cc1cnc[nH]1)NC(=O)[C@@H]1CCC(=O)N1`, for which the result in assay [1], in assay [3], in [4] and in assay [5] was inactive. Also, the Potency entry in assay [2], in [6], in [7], in assay [9] and in [10] was “inactive” in each case.
Regarding `CC(Cc1ccc(O)c(O)c1)C(C)Cc1ccc(O)c(O)c1` (stereo not given), the result in assay [1], in [3], in assay [4] and in assay [5] was inactive. The Potency entry in [2], in [7] and in assay [8] was “inactive” throughout.
Turning to `CSCCC(N)C(=O)O` (stereo not given), the outcome in assay [1], in assay [3], in assay [4] and in assay [5] was inactive. Besides, the Potency result in assay [2], in assay [6], in assay [7], in assay [9] and in [10] was “inactive” in each case.
For `Cc1cn([C@H]2C[C@H](O)[C@@H](CO)O2)c(=O)[nH]c1=O`, the molecule was called inactive in assay [1], in assay [3], in assay [4] and in assay [5]. The Potency result in assay [2], in assay [6], in assay [7], in assay [8] and in assay [10] was “inactive” in each case.
For `N[C@@H](Cc1ccc(O)c(O)c1)C(=O)O`, the molecule was called inactive in assay [1], in [3], in assay [4] and in assay [5]. Also, the Potency entry in assay [2], in [6], in assay [7] and in assay [9] was “inactive” throughout.
Regarding `CCOc1ccc(S(=O)(=O)O)c2cccnc12`, the call in assay [1], in assay [3], in assay [4] and in [5] was inactive. Moreover, the Potency result in [2], in assay [6], in assay [7], in [9] and in assay [10] was “inactive” throughout.

For the origin of these results see PubChem BioAssay (Tox21).
